# Data: PubChem BioAssay (NCATS)
# “And” between values parts separate entries of the source, which are not always exact repeats. Equal values may be shown once. Results filed as inconclusive are left out. A call without a number means that no potency is given here. The source made the active and inactive calls. Calls come from the whole dose curve; as a rule, active = well fitted curve in the direction sought with a large enough effect; inconclusive = small, poorly fitted or top-dose-only effect, or another doubt; inactive = no such curve, though single readings can be large; an effect the other way counts as inactive or inconclusive.
# Molecular target: Phospholipid hydroperoxide glutathione peroxidase GPX4 (Homo sapiens) (UniProt P36969)
# Assay: Primary qHTS Assay for Inhibitors of Recombinant Selenoprotein Glutathione Peroxidase 4 (GPX4) (AID 1845192); note: nearly all actives have a fitted effect of over 65% in size; note: potency is the fitted concentration of half-maximal effect
# Conditions: recombinant GPX4, GR-coupled NADPH fluorescence, 15 min; series mostly up to 50 µM
# In short: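 qHTS, GR-coupled: GPX4 200 nM + cpd 30 min RT → GSH 1 mM, NADPH 0.5 mM, GR 100 nM → CHP 0.5 mM start; fluor 340/450 at t0 and t15 min; no-enzyme wells as control.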
# Sequence of Phospholipid hydroperoxide glutathione peroxidase GPX4 (Homo sapiens) (P36969 whole entry, looked up): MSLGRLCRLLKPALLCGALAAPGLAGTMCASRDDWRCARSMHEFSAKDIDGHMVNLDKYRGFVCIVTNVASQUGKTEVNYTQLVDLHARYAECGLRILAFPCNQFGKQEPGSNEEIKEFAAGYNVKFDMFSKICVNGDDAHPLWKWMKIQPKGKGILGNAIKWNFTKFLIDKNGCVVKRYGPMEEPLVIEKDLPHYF
Structure (SMILES),Potency,"activity change, negative = inhibition",outcome
O=c1c2ccccc2nc2n1CCc1c-2[nH]c2ccccc12,inactive,–,–
CN(C)Cc1c(C(=O)NCCOc2ccc(C(=O)NO)cc2)oc2ccccc12,inactive,–,–
CC(C)C[C@H](NC(=O)CNC(=O)c1cc(Cl)ccc1Cl)B(O)O,inactive,–,–
CC(C)(C)c1cc(C(C)(C)C)c(NC(=O)c2c[nH]c3ccccc3c2=O)cc1O,17.8 µM (active),–,–
Nc1nc(-c2nn(Cc3ccccc3F)c3ncccc23)nc(N)c1N1CCOCC1,inactive,–,–
CN1c2cc(O)c(N=NC(N)=O)cc2CC1S(=O)(=O)O (stereo unspecified),inactive,–,–
COc1cccc2c(NCc3ccccc3)nc(-n3c(N)nc4ccccc43)nc12,inactive,–,–
COc1c(OCCCN2CCOCC2)ccc2c3n(c(=NC(=O)c4cnc(N)nc4)nc12)CCN3,–,-4.71% [at 9.73 µM] (inactive) and -19.4% [at 9.73 µM] (inactive),inactive [at 9.73 µM]
CN1CC[C@@H](c2c(O)cc(O)c3c(=O)cc(-c4ccccc4Cl)oc23)[C@@H](O)C1,inactive,–,–
CC(C)[C@H](C(=O)Nc1ccc(C(=O)NO)cc1)c1ccccc1,inactive,–,–
Cc1ccc(-c2ncn(-c3ccc(Nc4nccc(-c5cccc(N6CCOCC6)c5)n4)cc3)n2)cn1,inactive,–,–
C=C1C(=CC=C2CCC[C@]3(C)[C@@H]([C@H](C)C=C[C@H](C)C(C)C)CC[C@@H]23)C[C@@H](O)C[C@@H]1O,inactive,–,–
CN[C@H]1CCc2cc(OC)c(OC)c(OC)c2-c2ccc(OC)c(=O)cc21,inactive,–,–
COc1cc2ncn(-c3cc(OCc4ccccc4C(F)(F)F)c(C(N)=O)s3)c2cc1OC,inactive,–,–
C=CC(=O)Nc1cc2c(Nc3ccc(F)c(Cl)c3)ncnc2cc1C#CC(C)(C)N1CCN(C)CC1,inactive,–,–
CC(C)c1ccc(Cn2ccc3c4c(N)nc(NC5CC5)nc4ccc32)cc1,18 µM (active),–,–

Structure (SMILES),Potency,"activity change, negative = inhibition",outcome
CC[C@H](CO)Nc1nc(NCc2ccccc2)c2ncn(C(C)C)c2n1,inactive,–,–
CN(c1ncccc1CNc1nc(Nc2ccc3c(c2)CC(=O)N3)ncc1C(F)(F)F)S(C)(=O)=O,inactive,–,–
COCCn1c2c([n+](Cc3cnccn3)c1C)C(=O)c1ccccc1C2=O,inactive,–,–
NC(=O)c1cccc2cn(-c3ccc([C@@H]4CCCNC4)cc3)nc12,16.1 µM (active),–,–
COc1ccc(CC2c3cc(OC)c(OC)cc3CC[N+]2(C)CCC(=O)OCCCCCOC(=O)CC[N+]2(C)CCc3cc(OC)c(OC)cc3C2Cc2ccc(OC)c(OC)c2)cc1OC (stereo unspecified),inactive,–,–
CC(=O)SC[C@@H](C)C(=O)N1CCC[C@H]1C(=O)N[C@@H](Cc1ccccc1)C(=O)O,inactive,–,–
Cc1nc2ccc(CN(C)c3ccc(C(=O)N[C@@H](CCC(=O)O)C(=O)O)s3)cc2c(=O)[nH]1,inactive,–,–
O=c1[nH]c(=O)n(C2CCCO2)cc1F (stereo unspecified),inactive,–,–
O=C(CCCCCCNC(=O)c1cnc(N(c2ccccc2)c2ccccc2)nc1)NO,inactive,–,–
Cc1nc2cnc3ccc(C#Cc4cccnc4)cc3c2n1-c1ccc(C(C)(C)C#N)cc1,inactive,–,–
C=CC(=O)Nc1cc2c(Nc3ccc(F)c(Cl)c3)ncnc2cc1OCCCN1CCOCC1,inactive,–,–
CN(C)CCCN=c1c2ccccc2n(C)c2[nH]c(=O)n(C)c(=O)c12,inactive,–,–
COc1cc(OC2CCN(C)CC2)ccc1Nc1ncc2c(n1)n(C1CCCC1)c(=O)n2C,inactive,–,–
Nc1ccccc1NC(=O)c1ccc(CNC(=O)OCc2cccnc2)cc1,inactive,–,–
COc1cc2c(cc1-c1c(C)noc1C)ncc1[nH]c(=O)n([C@H](C)c3ccccn3)c12,inactive,–,–
CN1CCN(c2ccc3nc(-c4c(N)c5c(F)cccc5[nH]c4=O)[nH]c3c2)CC1,inactive,–,–

# Molecular target: Luciferin 4-monooxygenase (Photinus pyralis) (UniProt P08659)
# Assay: Primary firefly luciferase (FLuc) qHTS assay for identification of artifact compounds. (AID 1845220); note: nearly all actives have a fitted effect of over 60% in size
# Conditions: purified firefly luciferase, luminescence, 5 min; series mostly up to 54.1 µM
# In short: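 In this counter-screen for luciferase artifacts, test compounds met substrate (10 uM each luciferin and ATP) before 10 nM enzyme started the reaction. Light output was measured 5 min later.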
Structure (SMILES),Potency,"activity change, negative = inhibition"
CN(C)Cc1c(C(=O)NCCOc2ccc(C(=O)NO)cc2)oc2ccccc12,inactive,–
COc1cccc2c(NCc3ccccc3)nc(-n3c(N)nc4ccccc43)nc12,inactive,–
COc1c(OCCCN2CCOCC2)ccc2c3n(c(=NC(=O)c4cnc(N)nc4)nc12)CCN3,–,-4.27% [at 11.6 µM] (inactive)
NC(=O)c1cccc2cn(-c3ccc([C@@H]4CCCNC4)cc3)nc12,inactive,–
O=C(CCCCCCNC(=O)c1cnc(N(c2ccccc2)c2ccccc2)nc1)NO,inactive,–
Nc1ccccc1NC(=O)c1ccc(CNC(=O)OCc2cccnc2)cc1,inactive,–
COc1cc2c(cc1-c1c(C)noc1C)ncc1[nH]c(=O)n([C@H](C)c3ccccn3)c12,inactive,–

# Test system: not listed separately
# Assay: Primary fluorescence-based thiol-reactive (MSTI) qHTS assay for identification of artifact compounds. (AID 1845221);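 note: thiol-reactive compounds lower the probe fluorescence signal; nearly all actives have a fitted effect of over 65% in size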
# Conditions: MSTI thiol-reactivity probe, 1 h; series mostly up to 53.8 µM
# In short: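 Curve-fitted percent inhibition (4-parameter Hill) derived from fluorescence, Ex 525/Em 598 nm, scaled with Acetyl-MSTI and MSTI; 1 h incubation at room temperature.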
Structure (SMILES),Potency,"activity change, negative = thiol reactive"
O=c1c2ccccc2nc2n1CCc1c-2[nH]c2ccccc12,inactive,–
COc1c(OCCCN2CCOCC2)ccc2c3n(c(=NC(=O)c4cnc(N)nc4)nc12)CCN3,–,32.5% [at 11.5 µM] (inactive)
NC(=O)c1cccc2cn(-c3ccc([C@@H]4CCCNC4)cc3)nc12,inactive,–
O=C(CCCCCCNC(=O)c1cnc(N(c2ccccc2)c2ccccc2)nc1)NO,inactive,–
Nc1ccccc1NC(=O)c1ccc(CNC(=O)OCc2cccnc2)cc1,inactive,–
COc1cc2c(cc1-c1c(C)noc1C)ncc1[nH]c(=O)n([C@H](C)c3ccccn3)c12,inactive,–
